Laboratory results: ChEMBL document CHEMBL3988442, “University of Dundee, Small-Polar-MMV Screening Library” (2021)
In all, about 85,000 compounds went through this assay and about 440 (0.52%) showed an effect of 50% or more. The list comes from a sample in which strong results are over-represented; it also holds similar structures and randomly drawn compounds.

Assay: In vitro enzyme assay to detect hydrolysis of chlorophenol red-beta-D-[…] directly proportional to the number of Toxoplasma stably expressing beta-galactosidase
Assay type: functional, organism-based, Toxoplasma gondii
Design: scale not given: in the data most compounds retested in dose-response had high values

| Compound | Percent Effect (50 µM) [%] | Percent Effect (10 µM) [%] |
| --- | --- | --- |
| CCc1c(C)nc(-n2nc(C3CC3)cc2NC(C)=O)[nH]c1=O | – | -1.935 |
| COCCC(C)Nc1c[nH]nc1-c1ccccn1 (stereo unspecified) | 4.849 | – |
| Cn1nnnc1SCCNC(=O)c1cccc2ccnn12 | – | -7.372 |
| COc1cccc(CO)n1 | -5.543 | – |
| c1cnc(-c2nn3c(CN4CCOCC4)nnc3s2)cn1 | – | 68.89 |
| Cc1nc(C2(O)CCCNCC2)sc1CCOc1ccc(F)c(F)c1.Cl (stereo unspecified) | – | 36.46 |
| CCN(CCCN1CCCC1)C(=O)c1cc[nH]n1 | -7.801 | – |
| CSc1ccccc1NCC(=O)NC1CC1 | 51.75 | – |
| COc1c(C(=O)N2CCNC(=O)C2)cnc2c1c(C)nn2C | – | 0.4571 |
| Cn1cncc1C(N)CO (stereo unspecified) | -9.765 | – |
| CC(=O)c1ccc(Br)o1 | 1.756 | – |
| Cn1nccc1C(=O)NC1CCc2ccccc2OC1 (stereo unspecified) | 1.645 | – |
| O=C(c1cnc(-c2cccnc2)nc1)N1CCSCC1 | – | 1.887 |
| COc1ccc(-c2cncc(N)c2)cc1CO | 96.02 | – |
| CCN(CCCOC)CC(=O)Nc1cccc(OC)c1 | -2.356 | – |
| Cc1noc(NC(=O)c2ccc(OC(F)(F)F)cc2)n1 | – | 62.71 |
| CCCN1CCC(Cc2noc(C3CCNC3)n2)CC1 (stereo unspecified) | 2.055 | – |
| Cc1nn(C)cc1-c1cc(C(F)(F)F)nc(NC2CCN(C)CC2)n1 | – | 3.167 |
| Cn1ccnc1SCC(=O)Nc1cccnc1 | -23.51 | – |
| CCN(CCO)Cc1ccc(Br)c2cccnc12 | – | 72.7 |
| CC(CCc1ccc(O)cc1)NCCN1CCOCC1 (stereo unspecified) | -1.81 | – |
| Cc1nn(-c2ccc(F)cc2)cc1CN | -3.262 | – |
| CCN(Cc1ccncc1)c1cc(C2CCCNC2)nc(C)n1 (stereo unspecified) | – | 14.41 |
| Cc1nn(C)c(=O)c2nn(-c3ccc(F)cc3)c(C)c12 | – | -17.45 |

| Compound | Percent Effect (50 µM) [%] | Percent Effect (10 µM) [%] |
| --- | --- | --- |
| Cc1ccc(CN(C)C(=O)Cn2cnnn2)o1 | 88.2 | – |
| NC(=O)CN1CCn2cccc2C1c1ccccc1 (stereo unspecified) | -16.03 | – |
| CS(=O)(=O)N1CCOCC2(CCN(c3ccccn3)C2)C1.O=C(O)C(F)(F)F (stereo unspecified) | – | 93.48 |
| CSCc1ccc(C(=O)N(C)Cc2cnccn2)o1 | 98.35 | – |
| O=S(=O)(c1ccc2c(c1)OCCO2)N1CCCNCC1 | 3.594 | – |
| Cn1cc(Br)c(CO)n1 | 1.484 | – |
| NCCC1CCN(C(=O)Nc2cc(F)cc(F)c2)CC1 | -1.616 | – |
| Cc1cc(F)ccc1S(=O)(=O)N1C[C@H](C2CC2)[C@@H](N)C1 | 8.476 | – |
| CCc1nc(NCCCOC)c2c(n1)c(C)nn2C | – | 6.336 |
| Cc1nn(C)c2c(N3CCCC3)nc(C3CC3)nc12 | – | 10.42 |
| NCc1ccnc(OCC2CC2)c1 | 3.263 | – |
| O=C1CCc2ccccc2N1Cc1ncccn1 | 0.3291 | – |
| CN(C)[C@@H]1CN(C(=O)c2cccn2C)C[C@H]1CO | -4.756 | – |
| COc1cccc(CNCc2ccccn2)c1 | 10.94 | – |
| Cc1cnc(N)nc1NCC(O)CN1CCCCC1 (stereo unspecified) | 10.92 | – |
| O=C(Nc1nc2c(s1)CN(C(=O)NCc1cccs1)CC2)C1CC1 | – | 2.193 |
| CCS(=O)(=O)N(C)CC(=O)Nc1cc(C)on1 | -10.63 | – |
| CNC(=O)Cc1cccs1 | 0.3815 | – |
| Cc1nn(C)c2c(=O)n(C)c(NCC3CCCO3)nc12 (stereo unspecified) | – | 10.39 |
| Cc1nc(C2CCNCC2)cc(N(C)Cc2cc3cc(F)ccc3[nH]2)n1 | – | 63.01 |
| NC(=O)NC(=O)CSc1ncccn1 | -2.425 | – |
| Nc1c[nH]nc1C(=O)NCc1cccc(Cl)c1 | 95.75 | – |
| CCn1nc(C)c2nc(C(C)C)nc(NCCCO)c21 | – | 1.913 |
| O=C(C1CC1)N1CCC(Oc2cccnc2)C1 (stereo unspecified) | 1.461 | – |

| Compound | Percent Effect (50 µM) [%] | Percent Effect (10 µM) [%] |
| --- | --- | --- |
| CCOCCSc1nnnn1CC1CCCO1 (stereo unspecified) | 4.057 | – |
| OCc1nncn1-c1ccccc1 | 12.09 | – |
| CN(C)Cc1cccc(C(=O)N[C@@H]2CCOC[C@H]2O)c1 | -6.19 | – |
| Cc1ccoc1C(=O)NC1CCN(Cc2ccccc2F)CC1 | – | -8.886 |
| CCC(C)Oc1ccc(CNCCNC(C)=O)cc1Cl (stereo unspecified) | – | 19.61 |
| CCN(CC)CCOC1CCNCC1 | -2.471 | – |
| CCCC(=O)N1CCC(O)(Cn2c(CC)nc3ccccc3c2=O)CC1.Cl | – | -0.06406 |
| COCC1CCN(Cc2ccc(NC(C)=O)cc2)C1 (stereo unspecified) | -11.02 | – |
| CC(C#N)CSc1ccccc1NCC(=O)NC1CCCCC1 (stereo unspecified) | – | -5.31 |
| NCCC(=O)N1CCCC1Cc1cccc(F)c1 (stereo unspecified) | -2.968 | – |
| CC(=O)Nc1ccc(CN2CCCOC(C)C2)cc1 (stereo unspecified) | 52.96 | – |
| CC(=O)Nc1cc(S(=O)(=O)NCCN(C)C)ccc1C | 12.19 | – |
| N#Cc1ccnc(SCC(=O)Nc2ccncc2)c1 | 98.13 | – |
| CC(C1CCN(Cc2c[nH]cn2)CC1)N1CCCC1 (stereo unspecified) | 21.18 | – |
| COc1ccc(C(CO)N(C)Cc2ccncc2)cc1 (stereo unspecified) | 7.987 | – |
| CN(C)CCC1CN(C(=O)CCc2cccs2)CCO1 (stereo unspecified) | -11.11 | – |
| CN(C)C(=O)c1ccc(Oc2ncccn2)cc1 | -3.725 | – |
| CC(O)CNCc1ccc(OCc2ccc3c(c2)OCCO3)cc1.Cl (stereo unspecified) | – | -0.2514 |
| COCCNS(=O)(=O)c1ccc(CN)cc1 | -7.365 | – |
| Cc1cc(NC(=O)COc2ccc3c(c2)OCO3)no1 | 15.18 | – |
| O=C(NCCc1nnc[nH]1)C1SCCc2ccccc21 (stereo unspecified) | -20.61 | – |
| O=C1c2ccc(F)cc2C(=O)N1Cc1nnsc1Cl | 52.75 | – |
| O=C(NCCn1cnc(C2CCCC2)cc1=O)c1ccc(=O)[nH]n1 | – | -2.574 |
| CCC(C)C(=O)NCCCn1nc(C)cc1C (stereo unspecified) | – | 6.68 |

| Compound | Percent Effect (50 µM) [%] | Percent Effect (10 µM) [%] |
| --- | --- | --- |
| CC(C)c1nccc(C2(c3ccccc3Cl)CCNCC2)n1 | – | 24.49 |
| CCc1nc(CN2CCCC2C(=O)N(C)C)cs1 (stereo unspecified) | 6.641 | – |
| COc1ccc(CCNC(=O)NCCCC(N)=O)cc1 | 98.98 | – |
| Cc1ccc(NC(=O)CN(C)C2CC[S+]([O-])CC2)cc1 (stereo unspecified) | -6.954 | – |
| NC1CSc2ccccc21 (stereo unspecified) | 16.15 | – |
| CCn1ncnc1CN1CCC2(CCN(C)C2)CC1 | 28.33 | – |
| Cc1cscc1C(=O)NCCc1cncn1C | -7.221 | – |
| Cc1c(-c2cc(C(F)(F)F)nc(N3CCC(N)CC3)n2)cnn1C | – | 84.58 |
| Cc1ccc2c(c1)C(=O)NCC2 | -9.759 | – |
| CC(NC(=O)c1ccc(Cl)cc1)c1nnc(SCC(N)=O)n1C (stereo unspecified) | – | 10.17 |
| COc1c(C(=O)NCC2CCCO2)nnn1Cc1ccccc1 (stereo unspecified) | – | 62.42 |
| CC(=O)Nc1ccccc1CN | -1.882 | – |
| NCCc1cc(-c2ccncc2)[nH]n1 | 52.85 | – |
| Cn1nccc1C(=O)Nc1cnn(CC(F)(F)F)c1 | -29.38 | – |
| N#Cc1ccnc(SCc2ccncc2)c1 | 30.75 | – |
| CN(C)C(=O)C1(N)CCCC1 | 3.679 | – |
| Nc1cc(-c2c[nH]nc2C2CCN(C(=O)C3CCCC3)C2)ccn1 (stereo unspecified) | – | 5.055 |
| C=C(C)C(C)(C)C(=O)N[C@@H]1COCC[C@H]1O | 16.24 | – |
| O=C(NCc1nccs1)c1csc(NC2CC2)n1 | 6.462 | – |
| COc1ccc(C(C)N(C)Cc2c(C(C)C)[nH]c3ncccc23)cc1 (stereo unspecified) | – | -0.3537 |
| Cc1nccc(C(=O)NCC(C)(C)CN(C)C)n1 | 2.804 | – |
| CNC(=O)CN1CCCC(CO)(CCCOC)C1 (stereo unspecified) | 5.203 | – |
| Cc1c[nH]nc1C1CCN(C(=O)C2CCC2)CC1 | – | 14.73 |
| Cc1scc(-c2nnc(SCC(N)=O)n2C)c1C | -29.64 | – |

| Compound | Percent Effect (50 µM) [%] | Percent Effect (10 µM) [%] |
| --- | --- | --- |
| Cc1nn(C)c2c(N3CCN(C(=O)c4ccccc4)CC3)ncnc12 | – | -3.825 |
| CCc1nc(C2CCCN2CC(=O)NCCc2ccsc2)no1 (stereo unspecified) | – | 89.95 |
| CC(CCc1ccccc1)NC(=O)CNCCCN(C)C.O=C(O)C(=O)O (stereo unspecified) | – | -5.52 |
| Cc1ccc(F)cc1S(=O)(=O)N1CCN[C@H](C)C1 | -0.3006 | – |
| CN(C)C(=O)CNC(CC(F)(F)F)c1ccc(Cl)cc1 (stereo unspecified) | – | 0.885 |
| CCCn1c(NCCc2ccccc2)nc2c(C)nn(C)c2c1=O | – | 74.28 |
| Cn1nc(-c2nc(C(C)(C)C)no2)ccc1=O | 3.371 | – |
| NC(=O)C1(CNCc2cccc(F)c2)CCOCC1 | -0.9049 | – |
| Cc1noc(NC(=O)c2ccc(F)cc2)n1 | – | -4.949 |
| Cc1cc(NC(=O)C(C)C)n(-c2nc(C)c(C)c(=O)[nH]2)n1 | – | 91.77 |
| N#CCCN(CCC#N)Cc1ccc(Br)c2cccnc12 | – | 11.15 |
| OCCNc1nccc(-c2c[nH]nc2-c2ccncc2)n1 | – | -1.451 |
| O=C(CN1CCNCC1)c1ccccc1Cl | -6.338 | – |
| Cc1cc(CN)nc(N2CCCC2)n1 | -18.34 | – |
| Cn1nc(CC#N)c2ccccc21 | -11.92 | – |
| CNC1CCN(Cc2ncc(C)c(OC)c2C)CC1 | 36.04 | – |
| CCN(CC)S(=O)(=O)c1cc2c3c(c1)c(C)cc(=O)n3CCC2 | – | 17.21 |
| CN(C)S(=O)(=O)c1ccc(-c2nc(C#N)c(NC3CCCCC3)o2)o1 | – | 3.806 |
| CCCn1ccnc1CNC(=O)c1ccc(F)c(O)c1 | 10.15 | – |
| Cc1ccc(-c2cc(C(=O)NCCN3CCOCC3)n[nH]2)s1 | – | 27.02 |
